# ± gives the standard deviation of the averaged measurements.
# Assays:
# [1] = tested on: Escherichia coli Nissle 1917; test: area under OmniLog respiration curve over 48 h (OmniLog units x h); higher = more growth / nutrient utilisation; extreme values may be limits of the assay; conditions: incubation: 48 h, 37 °C
# [2] = tested on: Escherichia coli Nissle 1917; test: DuctApe activity index of respiration/growth curve (0 no growth to 9 maximum) (index 0-9); higher = more growth / nutrient utilisation, active = 3 or more; extreme values may be limits of the assay; conditions: incubation: 48 h, 37 °C
# [3] = nutrient role: sole sulfur source (pyruvate carbon)
# [4] = nutrient role: sole phosphorus source (pyruvate carbon)
# [5] = nutrient role: sole nitrogen source (pyruvate carbon)
# [6] = nutrient role: C-Source, carboxylic acid
# [7] = nutrient role: C-Source, alcohol
# [8] = nutrient role: C-Source, amino acid
# [9] = nutrient role: C-Source, carbohydrate
# 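Throughout, for DuctApe activity index of respiration/growth curve (0 no growth to 9 maximum): biolog PM4 phosphorus and sulfur plates, tetrazolium violet dye reduction read in the OmniLog every 15 min, kinetic curves scored by DuctApe, each plate run in triplicate.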
structure (smiles),measurement,setting,value
N[C@@H](CS)C(=O)NCC(=O)O,area under OmniLog respiration curve,[1]; [3],6960 ± 77
same,DuctApe activity index,[2]; [3],7 (active)
Nc1ncnc2c1ncn2[C@@H]1O[C@H](CO)[C@@H](OP(=O)(O)O)[C@H]1O [Adenosine 3`-Monophosphate],area under OmniLog respiration curve,[1]; [4],9700 ± 640
same,DuctApe activity index,[2]; [4],9 (active)
CCCCS(=O)(=O)O [Butane Sulfonic acid],area under OmniLog respiration curve,[1]; [3],7820 ± 190
same,DuctApe activity index,[2]; [3],8 (active)
O=C1NC(=O)C(=O)N1 [Parabanic acid],area under OmniLog respiration curve,[1]; [5],556 ± 610
same,DuctApe activity index,[2]; [5],1.33 (inactive)
CC(=O)CC(=O)O [Acetoacetic acid],area under OmniLog respiration curve,[1]; [6],784 ± 630
same,DuctApe activity index,[2]; [6],0 (inactive)
O=C(CO)CO [Dihydroxyacetone],area under OmniLog respiration curve,[1]; [7],6280 ± 820
same,DuctApe activity index,[2]; [7],7 (active)
NCC(=O)N[C@@H](CC(=O)O)C(=O)O,area under OmniLog respiration curve,[1]; [8],8800 ± 750
same,DuctApe activity index,[2]; [8],8.67 (active)
COC(=O)C(C)=O [Methylpyruvate],area under OmniLog respiration curve,"[1]; nutrient role: C-Source, ester",8530 ± 550
same,DuctApe activity index,"[2]; nutrient role: C-Source, ester",8.33 (active)
OC[C@H]1OC(O)[C@H](O)[C@@H](O)[C@@H]1O (stereo partly drawn) [a-D-Glucose],area under OmniLog respiration curve,[1]; [9],7320 ± 620
same,DuctApe activity index,[2]; [9],7.67 (active)
O[C@@H]1[C@@H](O)[C@@H](O)CO[C@H]1O [L-Arabinose],area under OmniLog respiration curve,[1]; [9],8240 ± 430
same,DuctApe activity index,[2]; [9],8 (active)
CCC(N)C(=O)O (racemic) [DL-a-Amino-N-Butyric acid],area under OmniLog respiration curve,[1]; [5],6040 ± 1200
same,DuctApe activity index,[2]; [5],7 (active)
O=C(O)CC(O)(CC(=O)O)C(=O)O [Citric acid],area under OmniLog respiration curve,[1]; [6],31.1 ± 32
same,DuctApe activity index,[2]; [6],0 (inactive)
O=C(O)CC(CC(=O)O)C(=O)O [Tricarballylic acid],area under OmniLog respiration curve,[1]; [6],5.51 ± 1.4
same,DuctApe activity index,[2]; [6],0 (inactive)
CCC(C)N (stereo not given) [sec-Butylamine],area under OmniLog respiration curve,"[1]; nutrient role: C-Source, amine",5.72 ± 1.7
same,DuctApe activity index,"[2]; nutrient role: C-Source, amine",0 (inactive)
Nc1ccn([C@@H]2O[C@H](COP(=O)(O)O)[C@@H](O)[C@H]2O)c(=O)n1 [Cytidine 5`-Monophosphate],area under OmniLog respiration curve,[1]; [4],8880 ± 960
same,DuctApe activity index,[2]; [4],8.67 (active)
